Laboratory results from the supplement of paper PMC12632987.
In all, about 2,300 sequences were measured (“median log2 fold change of GCK-ALFA target abundance (FLAG IP / Myc IP barcode read proportion)”: median about 0.095, lowest 2% from about -0.47 on). Only a selection was taken, and the lowest values are over-represented in it overall.

B1: LC3A_28_1074 (protein)
chain: SAVEEENEKILKEAKEAKEKGEPAVITIKIDESDTDEDIEKKLETIREVAEILKDVEGAAIIIDLEGEKALSRLDEVADLADELEEKYPNLTVIIALDDE
B2: LC3A_free_46_2358 (protein)
chain: YKAEIDIDLLHEDKEVLEKAVEEIEKAAREIAEKYGLKVEIEKEFEKLPDGSYYARIRITLEGEDKEKVEEAVNELINEIDKISKKYDVASIISYEIEEK
B3: LC3A_free_8_2524 (protein)
chain: SKQEFANKATEVLDELEEKLRKALEELGASRLDILEAEVLVGSIIAEVISLSDKEPEEQLKAIKEGLKDLVEELEKYKETVKKLADEALKKIEEIKKELE
B4: LC3A_147_445 (protein)
chain: VKVEVTIGVLMKNKPEVGDELVEKLRETAEAAGAEVEVEVEREKIDENTVYLLIKLTLTTETREAAEALANKVIDTVEEFAEKHKDEILGYIISVEISEA
B5: LC3A_127_188 (protein)
chain: EIEKLIKELLKELEKLSELLSSPDFDLEEAEKLAKKILKLAKELEKLDPRFKPLVEDAKELLKIIEEMKNASPAEQEELKEHALMLVEGMEIEALSLELK
B6: LC3A_free_46_2376 (protein)
chain: YKIEIDIYFSAMSKEKAEEMAEEIKKAAEEISKKTGVKIEVEVKIITDENGETWLEVKVTIEGEDKEKALKAATELIDKFDEIAEKHGVSLIISVEEIDE
B7: LC3A_59_2018 (protein)
chain: SEELEALRERLREAVDDIDAFVAIVREGLERFRDDPERVRALLRAAMDVIVEELGMDPEEAEKTLAEMLAIWETEPDKEEAIARVTELVRDTLLLTPIEE
B8: LC3A_free_8_2515 (protein)
chain: MNQEFANKATEILEELEEKLVELLKEKGASELDILEAELLIGSAIAEVISLSDKSPEEILKAIRESLEELVEELEEHREEVKELAEEALKKIEEKKKELE
B9: LC3A_3_1855 (protein)
chain: MEEIIEEALKLLKELGRSEETIEAARKLLEALKERGFEEAAKVLLEELKKLKNVSDEDLLEMFNELLKALEEEDLNEEEAIELIKSEARVLLNAEEIEEL
B10: LC3A_3_1647 (protein)
chain: PEEEVEETVELLREAGHSEETIEAFRETAEALLERGYEEALRVLIEETRELLDLPDEILLAMLEEVLRVIKEEDLSEEEVIEEIRRIARIARSEGEIIEL
B11: LC3A_free_39_2193 (protein)
chain: SAAETEKAKAELLALAAEAGEEAKKLAEEIIKLIGEDLEKLKKLLEALKKAKEAGVDVLEVLKEALELAKELKKQGKSKEEIFEEVLELIEDAINLIPID
B12: LC3A_28_1195 (protein)
chain: SLAEETIKKIREQAKKALEEGDGAVIEVNISKELSDEGIDKILETIKEEAAKLADLESVSIIINVESGVSQENIDKIADTGEEIEEKYPNVTVIIALDED
B13: LC3A_28_898 (protein)
chain: MSALESAEAALAAVRAAVAAGDQAPLVLEVKAPSTEEDTEKLIELLEEIAREASQLTGVTIVIDIDESVSEENQQKLIDKAEELEKKYPNVTVIIALPES
B14: LC3A_28_683 (protein)
chain: SETDESIEKALKKAKEALEKGKPEVIEIKVSGDTTEEELEKILEALEEIAEIANKVPGSAIIIDIDADLPQEFRDKLIDKAEELEEKYPNVTIIFALEER
B15: LC3A_free_0_2122 (protein)
chain: KKTVVEVVVILDESTSKETAEEIYEKLKEKAEELAKEAGAEVESSLSEVDGSYIITIKITLPTDDIDKALELEDKLVETAEEIAKEAGVEATIYSSVYLE
B16: LC3A_3_1412 (protein)
chain: LEERREALLAELRAAGWSEETLAAVEELLEALLARGAEEEAERALELLRAARDLPSERLLEVVEEALRALREEGLSPEEVIALLEELLRVARAEQEIEEL
B17: LC3A_28_1281 (protein)
chain: SEIEEEIERAIKEAKEAKEKGEPAVIEIEVPGDATEEEIEKVIKGLEEIAEILKDIPNQAIVINVDSGVKEEHIDKLVDKAEEIEEKYPNVTVIIALDED
B18: LC3A_3_1385 (protein)
chain: MEEEMEKTLERLREAGHSEETIEAARKALEALIEKGYENSAKTFIELLDELIHLPDELLLELFEDVLELIETEDIDEETLTEKIKEIASVYKNESEIEEL
B19: LC3A_free_26_2139 (protein)
chain: EKFVDIYLIDEAIDALEKAKELAKKIEGIGEKLVKLLEEALKLIEKETLESLEKAIKILKEIKELIEKDKTIDEETKKELLELVTKALEKVEEVVKIMKE

These binders were tested against MAP1LC3A, Q9H492 (assay: median log2 fold change of GCK-ALFA target abundance (FLAG IP / Myc IP barcode read proportion) (log2 ratio); each designed protein is fused to an ALFA-tag nanobody in HEK293 cells to bring the named protein to FLAG-tagged glucokinase (GCK); Myc marks an untargeted standard; higher = target protein stabilised (more abundant)). Settings: target protein: 3xFLAG-MCP-GCK-ALFA reporter; HEK293 landing pad (RPLP).
Summary of the method: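 An ALFA-nanobody-fused binder library was recombined into HEK293 landing-pad cells and induced with 2 μg mL^−1 doxycycline. Cells were transfected with a plasmid expressing a FLAG-tagged target and a Myc-tagged standard. After 48 h, lysates underwent anti-FLAG and anti-Myc immunoprecipitation, and circular RNA barcodes were reverse transcribed, amplified and sequenced. Target abundance is the per-binder median log2 ratio of FLAG to Myc barcode read proportions. Barcodes needed ≥10^−7 proportion in both replicates, binders ≥3 barcodes per replicate, and a 10^−6 pseudocount was added; the two replicates were pooled.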
In the case of B1, the “median log2 fold change” value is reported as 0.0473. With B2 the “median log2 fold change” value was -0.026. In the case of B3, the “median log2 fold change” value is reported as -0.575. In the case of B4, the “median log2 fold change” value is reported as -0.265. For B5, the “median log2 fold change” value was 0.156. In the case of B6, the “median log2 fold change” value is reported as -0.231. In the case of B7, the “median log2 fold change” value is reported as -0.587. B8 was tested, and the “median log2 fold change” value was 0.159. B9 was tested, and the “median log2 fold change” value was 0.224. In the case of B10, the “median log2 fold change” value is reported as 0.138. With B11 the “median log2 fold change” value was 0.242. In the case of B12, the “median log2 fold change” value is reported as 0.229. With B13 the “median log2 fold change” value was 0.201. B14 was tested, and the “median log2 fold change” value was -0.521. In the case of B15, the “median log2 fold change” value is reported as -0.221. For B16, the “median log2 fold change” value was 0.243. With B17 the “median log2 fold change” value was -0.286. For B18, the “median log2 fold change” value was 0.082. In the case of B19, the “median log2 fold change” value is reported as 0.132.
